# Data published in ChEMBL document CHEMBL4513216, “Probing the Open Global Health Chemical Diversity Library for Multistage-Active Starting Points for Next-Generation Antimalarials” (ACS Infect Dis, 2020).
# In all, about 68,000 compounds went through this assay and about 2,700 (4%) showed an effect of 50% or more. For the sample, strong results were picked, then their nearest neighbours and some compounds at random.
# System: Plasmodium berghei
# Assay: Screen against P. berghei liver stage (PbLuc), transformed with Luciferase, at 2uM
# Type: functional, HepG2
# Settings: tested at 2 uM
row,Structure (SMILES),INHIBITION
1,Cn1ncnc1CNc1ccccc1C(=O)NC(C)(C)C,-38.42%
2,CC(C)c1nnc2n1CCN(Cc1csc(-c3cnn(C)c3)n1)C2,47.25%
3,CCc1nc2ccccc2c(=O)n1CC1(O)CCN(S(C)(=O)=O)CC1,-37.18%
4,CN(C)C(=O)NCC(=O)N1CCCC2(CCC(=O)N(CC3CC3)C2)C1 (configuration not stated),40.61%
5,CCCS(=O)(=O)N1CCC2(CCC(=O)N(CCc3ccccc3)C2)CC1,15.56%
6,Cc1c(C(=O)N[C@@H]2CC[C@@H](N3CCCC3)[C@@H]2O)[nH]c2ccc(F)cc12,30.96%
7,c1ccc(CNCC2Cn3nnc(-c4ccncc4)c3CO2)nc1 (configuration not stated),2.87%
8,FC1(F)CCN(Cc2ccccn2)CC12CCN(c1cccnc1)C2 (configuration not stated),2.07%
9,OC(CN1CCOCC1)c1ccc(Br)cc1 (configuration not stated),36.23%
10,Cc1nc(CN2CCCC(NCCCc3ccccc3)C2)no1 (configuration not stated),-6.4%
11,CC(C)(C)n1ncc2c1CCCC2NCc1ccc2c(c1)CCO2 (configuration not stated),64.67%
12,Cc1ccc(C)c(OCc2cc(C(=O)N(C)Cc3nonc3C)no2)c1,50.86%
13,Cc1cc(CN2CCCC(Cn3cncn3)C2)no1 (configuration not stated),-50.13%
14,O=C(NCC(=O)N1CCCCC1)c1sccc1C1CC1,54.62%
15,O=C1CC2(CCN(Cc3ccncc3)C2)CN1c1cccc(F)c1 (configuration not stated),54.62%
16,CCOCC(O)CN1CCN(C(=O)c2ccccc2F)CC1 (configuration not stated),30.29%
17,Cc1nnc(CN(C)Cc2ccc(C(=O)Nc3sccc3C#N)cc2)o1,33.9%
18,CC(C)c1noc(C(C)S(=O)(=O)Cc2nc(C3CC3)no2)n1 (configuration not stated),-17.22%
19,COCCO[C@H]1CCN(c2cc(OC)ncn2)[C@H]1Cc1cccnc1,3%
20,CCn1c(=O)nc(N)c2c(-c3ccc(OC)cc3)csc21,-37.19%
21,CC(C)NC(=O)CC1COC2(CCN(Cc3ccco3)CC2)C1 (configuration not stated),43.58%
22,CCOc1ccc(Cl)c(C(=O)N(C)C)n1,-23.4%
23,Cc1ccc(CN2CCN(c3ncccc3C(N)=O)CC2CCO)cc1 (configuration not stated),3.92%
24,CN1CC2(CCCN(Cc3nnc(-c4cccc(F)c4)o3)C2)OC1=O (configuration not stated),54.49%
25,CC[C@@H]1N(Cc2ccsc2)CCC[C@]12CCC(=O)N2CCOC,-27.69%
26,Cc1nc(C)n(CC2CCCCN2CC(=O)Nc2c(C)n[nH]c2C)n1 (configuration not stated),-91.52%

row,Structure (SMILES),INHIBITION
1,CC(Cn1ccnc1)NC(=O)N(C)Cc1ccsc1 (configuration not stated),26.85%
2,O=C1[C@@H]2CN(C3CCOCC3)C[C@H]2CCN1CC1CC1,27.65%
3,CCOc1cccc2c1OCC(=O)N(c1ccc3c(c1)OCO3)C2,25.73%
4,CCc1[nH]ncc1C(=O)N1CCCC(n2cccn2)C1 (configuration not stated),2.7%
5,O=C(NCCOC1CCCC1)c1ccc(-c2ccco2)[nH]c1=O,-40.62%
6,Cc1ccc(CCC(C)NC2CCN(C(N)=O)CC2)cc1 (configuration not stated),-5.43%
7,O=C(c1cccnc1)N1CCOC(c2ccc(-c3cncnc3)cn2)C1 (configuration not stated),-6.04%
8,CN(CCCc1cnn(C)c1)Cc1cc2n(n1)CCNC2,19.66%
9,Cc1ncsc1CCN(C)C(=O)CN1CC2(CCCC2)CC1=O,52.3%
10,CC[C@@H]1N(Cc2ccco2)CCC[C@]12CCC(=O)N2C,53.46%
11,CC(C)c1nc(C(=O)N2CCCC(N)CC2)cs1 (configuration not stated),-66.05%
12,O=C(CN1CCC2(CCCN(CCO)C2=O)C1)NCCc1ccccc1 (configuration not stated),-27.89%
13,CCc1n[nH]c(C2CN(C(=O)Cc3ccc(C)nc3)CCO2)n1 (configuration not stated),36.48%
14,COc1ccc(C[C@H]2CN(C(=O)c3cnoc3)CC[C@@H]2OC)cc1,-36.05%
15,CC(c1ccco1)N(C(=O)COc1ccc(C#N)cc1)C1CC1 (configuration not stated),41.03%
16,Cc1cnc2[nH]c(C(F)(F)F)c(CN3CCCC(CO)C3)c2c1 (configuration not stated),18.87%
17,Cc1nc(CSCCC(=O)Nc2cccc(N3CCNC3=O)c2)cs1,54.82%
18,c1ccc(NCc2ccc(Cn3ccnc3)cc2)nc1,17.64%
19,O=C1CCN(C(=O)C2(c3ccc(F)cc3)CCCCC2)CCN1,-41.64%
20,OCCOCc1n[nH]c2c1CN(Cc1ccco1)C2,8.99%
21,CC(C)C1CCCN1C(=O)c1ccc(-n2ncc(C#N)c2N)cc1 (configuration not stated),-36.67%
22,COc1ccc(-c2csc(-c3cccc(C(=O)O)c3)n2)cc1OC,-60.47%
23,O=C(CCc1ccco1)Nc1cc(C(F)(F)F)c[nH]c1=O,19.35%
24,O=C1CCNc2ncc(-c3ccccc3Cl)cc2CN1C1CC1,18.48%
25,CN(CC(=O)N1CCC(COc2ccccc2)CC1)c1cnccn1,52.47%
26,CNC(=O)c1cccc(NC(=O)NC(C)CCc2cccn2C)c1C (configuration not stated),-54.27%
